Reference: ChEMBL document CHEMBL3988442, “University of Dundee, Small-Polar-MMV Screening Library” (2021)
Out of some 48,000 compounds screened, about 13,000 (27%) showed an effect of 50% or more. Some of the results follow.

tested on: Wolbachia pipientis; assay: Anti-Wolbachia Cell-Based Screen; assay type: functional; parameters: scale not given: in the data most compounds retested in dose-response had high values; conditions: 5 µM

Row | Structure (SMILES) | Percent Effect
1 | O=C1CC(c2cccs2)c2snc(C(=O)O)c2N1 (stereo not given) | 12.4%
2 | CCn1nccc1S(=O)(=O)N1CCC2(CCCN(C(C)C)C2=O)C1 (stereo not given) | -32.08%
3 | O=S1(=O)C[C@@H]2[C@H](C1)N(Cc1ccc3ccccc3c1)CCN2CC1CC1 | -3.143%
4 | CN(C)CCCN(CCC#N)C(=O)Nc1ccc2[nH]ccc2c1 | -1.012%
5 | CCc1nccn1C1CCCN(C(=O)c2ccc(-n3ccnc3)cc2)C1 (stereo not given) | 94.46%
6 | CN1CCN([C@@H]2CCN(Cc3cccc(-n4cccn4)c3)C[C@H]2O)CC1 | -7.292%
7 | CCN1CCCC(c2c(-c3ccccc3)ncn2CCCO)C1 (stereo not given) | -4.818%
8 | CC(C)CNC[C@H]1O[C@H](Cc2cc(-c3ccccn3)on2)CC[C@@H]1O | -6.166%
9 | Cc1n[nH]c(C)c1NC(=O)CN1CCCC(CNC(=O)C(C)(C)C)C1 (stereo not given) | 3.245%
10 | COCCN(C)Cc1cc(Cl)ccc1OCC(O)CN1CCCCCC1 (stereo not given) | 95.86%
11 | Cc1ccc(CN2C[C@@H]3[C@@H](C(=O)NCC4CC4)CCS(=O)(=O)[C@@H]3C2)cc1.O=C(O)C(F)(F)F | 110.7%
12 | CCOC(C)c1nc(COc2nc(C)no2)cs1 (stereo not given) | -4.126%
13 | c1cc(-c2ccc(CN3CCCC4(CCNC4)C3)s2)[nH]n1 (stereo not given) | 24.12%
14 | c1ccc(-c2noc([C@@H]3Cc4nc[nH]c4CN3)n2)cc1 | -8.482%
15 | CC(C)(N)C(=O)N1CCC(c2nccnc2Oc2ccccc2F)CC1 | 77.45%
16 | Cc1nn(C)c(Oc2cccc(F)c2)c1NC(=O)C1CCCO1 (stereo not given) | 1.382%
17 | Cc1cc(C)n(C2CCN(Cc3nc4ccccc4n3C)CC2)n1 | 188.5%
18 | CCNC(=O)[C@@H]1C[C@@H](N)CN1C(=O)Cc1cc(C)ccc1C | -80.39%
19 | CC(C)NC(=O)C1CCc2nnc(CNC(=O)c3ccc(Cl)cc3Cl)n21 (stereo not given) | 98.13%
20 | COc1cc2c(nn1)CCN(Cc1noc(CC(C)C)n1)C2 | -12.11%
21 | Cc1cnccc1NCCn1ccnc1C1CCCCC1 | 3.788%
22 | CC1(C(=O)N2CCOCC2)CNCCO1.Cl (stereo not given) | 81.13%
23 | COCCOc1ccccc1NC(C)C(=O)NC(=O)NC(C)(C)C (stereo not given) | 2.141%
24 | CCCC(C)NC(=O)c1ccc(-c2ccco2)[nH]c1=O (stereo not given) | 12.91%
25 | CCc1nnc(CN2CCC3(CCC(=O)N(C4CCCC4)C3)CC2)o1 | 8.44%
26 | CC(C)c1n[nH]c(C(=O)NC(C)c2ccncc2)c1Br (stereo not given) | 112.2%
27 | O=C1CCC(=O)N1CCN1CCC(=Cc2ccccc2)CC1 | -0.4568%

Row | Structure (SMILES) | Percent Effect
28 | Cc1ccc(-c2ccnc(N[C@H]3COC[C@@H]3N3CCCC3)n2)c(C)n1 | -11.11%
29 | CCNc1ncc(C(=O)NC(c2ccccc2)c2ccco2)cn1 (stereo not given) | -3.465%
30 | CCN1Cc2cc(OC)ccc2N(CC(C)(C)O)CCC1=O | 102.5%
31 | CC(C)Nc1nc(O)cc(C(C)n2ncc3ccccc3c2=O)n1 (stereo not given) | 144.2%
32 | COc1ccccc1-c1ccc(C2CCCN(C(C)=O)C2)nc1 (stereo not given) | 120.7%
33 | CC(C)c1ccc(C2(C(=O)NCCS(N)(=O)=O)CCC2)cc1 | -17.74%
34 | O=C(Nc1ccc2c(c1)OCO2)N1CCN(CCc2ccccc2)CC1 | 10.38%
35 | O=C(Cn1ccc2sccc2c1=O)NCc1ccc2c(c1)OCO2 | 0.2723%
36 | Cc1nc2cc(=O)[nH]n2c(C)c1CNC(=O)C(C)(C)c1ccccc1 | -10.11%
37 | COc1cccc(CN(C(=O)NC2CC2)C2CCC(O)CC2)c1 (stereo not given) | 4.411%
38 | c1ccc(-c2nc(CCNCc3ccccn3)co2)cc1 | 85.74%
39 | Fc1ccc(OCCCN2CC(n3cccn3)C2)cc1 | 3.105%
40 | CCNc1ncc(CN2C[C@H](C3CC3)[C@@H](N)C2)cn1 | -8.073%
41 | CCc1nc2n(n1)CCCC2Nc1nc(C(C)C)ns1 (stereo not given) | -21.17%
42 | CN(CCn1ccc2ccccc21)C(=O)Cc1nnn[nH]1 | -2.882%
43 | CCC(CC)CN1CCC2(CCC(=O)N2OCc2ccccc2F)CC1 | 5.285%
44 | CNc1nc2c(c(C(=O)N3CCCC3)n1)CN(Cc1nccn1C)CC2 | 14.28%
45 | Cc1ccc(CNC(=O)C2CCN(C(=O)C(C)C)CC2)n1C | -14.75%
46 | Cc1noc(C)c1CN(C)C(=O)c1nc(N2CCCC2)ncc1Cl | -6.035%
47 | Cc1cc(N2CCC(O)CC2)nc(C)n1 | 10.82%
48 | CO[C@@H]1CCN(Cc2nccs2)C[C@@H]1Cc1ccccc1.O=C(O)C(F)(F)F | -16.15%
49 | COc1ccc(Br)cc1CCC(=O)N1CCCC(O)C1 (stereo not given) | -4.291%
50 | COCCNc1ncc(-c2cc(C)no2)c(-c2ccco2)n1 | 96.17%
51 | Cc1cc(N2CCCC(OC(=O)CCN3CCCC3=O)C2)nc(C)n1 (stereo not given) | -12.05%
52 | O=C(NCc1cccc(F)c1)N1CCc2ncnc(NC3CC3)c2CC1 | 117.5%
53 | NC(=O)CCn1nnc(-c2cc3ccccc3o2)n1 | 8.655%
54 | CCOc1cccc(NC(=O)Cc2cccc(O)c2)n1 | -45.48%

Row | Structure (SMILES) | Percent Effect
55 | COc1c(C)cnc(CN(C)C(=O)c2cccc(NC(N)=O)c2)c1C | 7.754%
56 | CCC(CC)(CNC(=O)OC(C)(C)C)NC(=O)C1CCOCC1 | 5.998%
57 | CC(=O)Nc1nc(CN(C)CC2CCCN2c2cccnn2)cs1 (stereo not given) | 10.35%
58 | CC(C)C(O)C1CCN(c2ccnc(C(=O)NCc3ccco3)c2)CC1 (stereo not given) | -3%
59 | CSc1nccn1-c1cccc(C(=O)NCCC(=O)NC(C)C)c1 | 87.94%
60 | CC(C(=O)N1CCCCC1)n1nc(-c2cccs2)cc(N)c1=O (stereo not given) | 96.7%
61 | CCc1cc(N[C@H](C(N)=O)C(C)C)n2nc(C)c(C)c2n1 | -4.879%
62 | CNC(=O)CS(=O)(=O)C1CCN(S(=O)(=O)c2cccc(Cl)c2C)CC1 | -17.28%
63 | N#Cc1ccc(CNC(=O)NCCNC(=O)C2CCCC2)c(F)c1 | 4.725%
64 | CCn1cc(C(=O)NCC2(C(N)=O)CCOCC2)c2ccccc21 | -0.08495%
65 | O=C(c1coc(COc2ccccc2F)n1)N1CCC[C@H]1CO | 111.3%
66 | Cc1ccc(CNCC2Cn3nnc(-c4cccc(F)c4)c3CO2)o1.O=C(O)C(F)(F)F (stereo not given) | -4.594%
67 | OCc1nnc2n1CCN(c1cnccn1)C2 | 108%
68 | Cc1ccccc1C(=O)N1CCCn2nnc(Cn3cccn3)c2C1 | -4.319%
69 | O=C(Cn1ccc(=O)[nH]c1=O)NCC1Cc2ccccc2O1 (stereo not given) | 0.2234%
70 | Cc1cc(C(=O)NS(=O)(=O)Cc2ccon2)c(C)n1C(C)C | 19.94%
71 | COc1cc2cc3c(nc2cc1OC)OCCN(Cc1cccs1)C3 | 120.6%
72 | Cn1cc2ncn(CCCOc3cccnc3)c(=O)c2n1 | -2.569%
73 | Nc1ncc2c(n1)CN(C1CCCC1)C2=O | -0.5678%
74 | O=C(C1CCOc2ccccc21)N1CCOc2cccc(F)c21 (stereo not given) | 6.908%
75 | CS(=O)(=O)NC[C@]12COC[C@H]1CN(C(=O)Cc1ccccc1F)C2 | 6.41%
76 | CN(CCO)Cc1nnc(C2CCN(C(=O)c3cc[nH]c3)CC2)n1C | -143.4%
77 | CCN(CC)C(=O)c1nc2c(s1)CCN(Cc1cccc(OC)c1)CC2.O=C(O)C(F)(F)F | -1.01%
78 | Cc1nc2c(c(NCCNC(=O)C(C)C)n1)Cc1ccccc1OC2 | 89.1%
79 | Cn1c(CO)cnc1SC(C(=O)NC1CC1)c1ccccc1 (stereo not given) | -13.82%
80 | O=C(O)c1cc(-c2cccnc2)cc(S(=O)(=O)NCc2ccccn2)c1 | -2.76%
81 | O=C(CN1CCOC(c2ccc(Cl)c(Cl)c2)C1)NCc1ccco1 (stereo not given) | -33.51%

Row | Structure (SMILES) | Percent Effect
82 | CSc1ccc(OCCN2CCNC(=O)CC2)cc1 | 106.2%
83 | Cc1noc(C)c1CS(=O)(=O)CC(=O)N(C)Cc1cccc(F)c1 | -54.06%
84 | Cc1nc(CN(C)Cc2nc(-c3ccncc3)no2)co1 | -11.37%
85 | O=C(NCCn1ccnc1)c1cccc(F)c1 | 6.195%
86 | Cn1cc(CCNC(=O)CCc2ccc3c(c2)OCO3)cn1 | -1.168%
87 | CSc1ccccc1C(=O)NCCC(O)c1ccco1 (stereo not given) | -13%
88 | COc1ccccc1CC(C)(C)NC(=O)CN(C)C(C)C | 3.69%
89 | COc1cccc(COCC(=O)N2CCCC2Cn2cccn2)c1 (stereo not given) | 116%
90 | Cc1ccc(-c2nc3c([nH]2)CCNC3C(=O)O)c2cccnc12 (stereo not given) | -6.719%
91 | COCCn1cnnc1CCn1ccnc1-c1ccccc1Cl | -5.954%
92 | CC(c1nc(C2CC2)no1)N1CCN(CCn2ccccc2=O)CC1 (stereo not given) | -4.377%
93 | O=C1CCC2(CCN(Cc3ccoc3)CC2)N1OCc1ccccc1F | -6.682%
94 | O=C(O)C(F)(F)F.O=C(c1ccccc1)N1CCO[C@@H]2CN(c3ncccn3)C[C@@H]2C1 | 5.105%
95 | CCS(=O)(=O)CCN1CCCC1c1noc(C2CC2)n1 (stereo not given) | -6.058%
96 | Cc1cc2nc(CO[C@H]3CN(C)C[C@H]3F)[nH]c2cc1C | -14.61%
97 | COCCN(Cc1ccccn1)C(=O)Nc1cccnc1N1CCCC1 | -3.62%
98 | COc1ccc(CN2CCN(CCn3ccnc3)CC2)cc1F | 154.2%
99 | c1cc(CN2CCCCC2c2ccc(Nc3cnccn3)nc2)ccn1 (stereo not given) | 159%
100 | Cc1nc[nH]c1CN1CCC(CNC(=O)c2cccc3cnccc23)C1 (stereo not given) | -8.641%
101 | Cc1nc(C)c(C(=O)NCCOc2ccc(C(F)(F)F)cn2)o1 | -28.79%
102 | CC(CNC(=O)Nc1cn[nH]c1)N1CCCC1 (stereo not given) | 127.7%
103 | Cc1cc(C(=O)N2CCc3ncnc(N4CCSCC4)c3CC2)[nH]n1 | -7.195%
104 | CC(C(=O)NCCCn1ccnc1)n1cc(Br)cn1 (stereo not given) | 2.347%
105 | CCOc1ccccc1-c1noc(CN2CCOC(CN(C)C)C2)n1 (stereo not given) | 7.76%
